In the library only some 2.4% were active in any assay of this set; here they are far more common.
M1 ag = activates human CHRM1 receptor; P11229; CHO-K1 hM1, Fluo-8 calcium fluorescence, agonist mode; 0% DMSO, 100% acetylcholine EC100; activation, % at 3 µM; actives 0.33% (n = 360,000); AID 588814;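 active = activation above the run's mean compound activation plus 3 SD, cut at about 16% in these data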;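 also: peak over basal fluorescence ratio within a 140 s kinetic read after compound addition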
Target sequence (P11229 whole entry, looked up): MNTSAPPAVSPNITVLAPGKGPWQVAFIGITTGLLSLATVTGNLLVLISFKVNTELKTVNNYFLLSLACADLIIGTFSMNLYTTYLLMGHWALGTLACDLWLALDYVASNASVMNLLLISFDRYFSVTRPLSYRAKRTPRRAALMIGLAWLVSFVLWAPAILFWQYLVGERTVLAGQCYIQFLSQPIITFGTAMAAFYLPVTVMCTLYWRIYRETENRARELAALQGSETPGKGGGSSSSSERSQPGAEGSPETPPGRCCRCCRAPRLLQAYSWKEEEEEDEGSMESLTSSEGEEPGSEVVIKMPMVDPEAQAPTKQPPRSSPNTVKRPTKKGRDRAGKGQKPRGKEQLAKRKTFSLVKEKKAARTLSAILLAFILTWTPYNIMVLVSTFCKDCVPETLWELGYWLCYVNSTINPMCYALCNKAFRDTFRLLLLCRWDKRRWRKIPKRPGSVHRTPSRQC
CHRM1 PAM = human CHRM1 positive allosteric modulation. P11229. CHO-K1 hM1, Fluo-8 calcium fluorescence, ACh EC20; 0% = ACh EC20, 100% = maximal ACh. activation, % at 3 µM. actives 0.088% (n = 360,000). AID 588819; in the data active = activation above about 19%, passing the limit was not always enough
M1 antag = blocks human M1 muscarinic receptor; actives 1.3% (n = 360,000); inhibition, % at 3 µM; CHO-K1 hM1, Fluo-8 calcium fluorescence, ACh EC80 antagonist; P11229;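 active = percent inhibition above its own plate's cutoff, namely the mean of that plate's compound wells plus 3 SD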;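 also: peak over basal fluorescence ratio during 140 s after agonist addition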
CHO-K1 Ca ag = counter-screen for M1 agonists: effect in parental CHO-K1 cells; Fluo-8 calcium fluorescence; scaled to maximal ATP response, vehicle zero; activation, % at 3 µM; actives 0.48% (n = 360,000); AID 602248; in the data active = activation above about 15%;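 also: untransfected CHO-K1 host cells lacking M1 receptor as counterscreen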
CHO-K1 Ca antag = counter-screen for M1 antagonists: effect in parental CHO-K1 cells | ATP-induced calcium, Fluo-8 fluorescence | inhibition, % at 3 µM | actives 0.6% (n = 360,000) | AID 602250;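 active = inhibition above a per-plate cutoff, the plate's mean sample inhibition plus 3 SD, cut at about 24% in these data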
M1 PAM parental = M1 PAM counterscreen hit in parental CHO-K1 cells; ATP EC20, Fluo-8 calcium fluorescence; 0% at ATP EC20, 100% at ATP max; activation, % at 3 µM; actives 0.02% (n = 360,000);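 active = activation above the run cutoff, the mean activation of all test compounds plus 3 SD, cut at about 40% in these data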;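 also: peak over basal fluorescence ratio in a 140 s read after ATP addition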
Of the large screens only hits and unclear results are named; the others gave an inactive call; ! = a repeat was not active.

COc1cccc(-c2c(C(=O)N/N=C/c3ccco3)nnn2-c2nonc2N)c1	M1 ag 35, CHO-K1 Ca ag 16
CC(C)N(CC#CC(O)(c1ccccc1)c1ccccc1)CCO	M1 antag 84
CCCCCCCCCCOC(=O)Cn1c(COc2ccc(OC)cc2)[n+](C)c2ccccc21	M1 antag 41!
O=C(NCc1ccccc1Cl)[C@H]1CCCN1C(=O)[C@H]1CCCN1C(=O)c1ccc(Cl)cc1	none (no result: M1 ag, CHRM1 PAM, M1 antag)
Cn1cc(CN2CCCC(C(=O)c3ccc(-c4ccccc4)cc3)C2)cn1 (stereo not drawn)	none
Cc1ccc(C)c(NC(=S)N2CCC(NC(=O)c3ccc(F)cc3)CC2)c1	none
COc1ccc(F)cc1S(=O)(=O)Nc1ccncc1	none
Cc1cc2c(cc1C)N(C(=O)CSC1=NCCS1)C(C)(C)c1ssc(=S)c1-2	M1 antag 54
CC(C)NC(=O)c1ccc(CN2CCC(Cc3ccccc3)CC2)cc1	M1 antag 84
O=C(CN1CCCCCC1)N1c2ccccc2Sc2ccccc21	M1 antag 99.3, CHO-K1 Ca ag 16.2
c1ccc(CCNc2ccnc3cc4ccccc4cc23)cc1	M1 antag 42
CCc1ccccc1NC(=O)CNC(=O)CCC(=O)c1cc(C)sc1C	none
Cc1nnc(NC(=O)c2ccco2)s1	CHO-K1 Ca antag 25.7
O=C(O)c1nn(CC(=O)N2CCCCCC2)c(=O)c2ccccc12	CHO-K1 Ca ag 16.3
O=C1CCCN1CCCNCC(=O)N1c2ccccc2Sc2ccccc21	M1 antag 76.5
CC(C)N(C(=O)CSc1nc2ccccc2n1Cc1ccc(F)cc1)C(C)C	M1 antag 32.3
CCN(C(=O)c1ccc(NC(=O)Cc2ccccc2)cc1)c1ccccc1	CHO-K1 Ca ag 16
O=C(c1cc(-c2ccco2)on1)N1CCc2ccccc2C1	CHRM1 PAM 28.0
CCCCN(C)C1=CC2=CC(=C(C#N)C#N)CCC2CC1 (stereo not drawn)	M1 ag 670, M1 antag 101, CHO-K1 Ca ag 578, CHO-K1 Ca antag 92
O=C(NCc1ccccn1)c1ccc(Cl)c(S(=O)(=O)N2CCOCC2)c1	none
CCCN(CCC)CCCNC(=O)c1cn(-c2ccc(OC)cc2)c(=O)c2ccccc12	none
CCCOc1ccc(C(C(=O)OCCN(CC)CC)c2ccccc2)cc1 (stereo not drawn)	M1 antag 98
COC(=O)c1ccc(/C=C(\C#N)c2nc3ccccc3s2)cc1	none
CSc1ncc(C(=O)Nc2ccc(Br)cn2)c(C)n1	none
Cc1ccc(F)c(CNC(=O)C2CCC(=O)N(Cc3ccccn3)C2)c1F (stereo not drawn)	CHO-K1 Ca antag 27
CCN(CC)CC(=O)N1c2ccccc2Sc2ccccc21	M1 antag 101
COc1cccc(NC(=O)Nc2ccncc2)c1	none
O=[N+]([O-])c1ccccc1CN1CCN(S(=O)(=O)Cc2ccccc2)CC1	none
Cc1ccc(-n2nnnc2SCn2nnc3ccccc3c2=O)cc1	none
Cn1nccc1C(=O)NC1CCCc2c1cnn2-c1ccc(C(C)(C)C)cc1 (stereo not drawn)	M1 antag 34, CHO-K1 Ca antag 33
Nc1nonc1-n1nnc(C(=O)N/N=C/c2ccc(OCc3ccccc3F)cc2)c1CNc1ccccc1	none
CC(=O)NC1C(=O)N=C(SC(C)C(=O)Nc2cccc(Cl)c2)NC1=O (stereo not drawn)	CHO-K1 Ca ag 15
Cc1ccc(S(=O)(=O)N2CCC(C(=O)N/N=C/c3ccncc3)CC2)cc1	CHO-K1 Ca antag 24
Cc1ccc(C)c(NC(=S)N2C3CCCC2CC(NC(=O)C2CC2)C3)c1 (stereo not drawn)	M1 antag 37.5
O=C(NN=Cc1ccc(F)cc1)c1cccc(S(=O)(=O)N2CCCC2)c1	M1 antag 36
Cc1ccc(Nc2nc3ccc(Cl)cc3n3cnnc23)cc1F	none
O=C(O)C12CC3CC(C1)CC(n1ncc(N4CCN(c5ccccc5)CC4)c(Cl)c1=O)(C3)C2	none
Cc1ccc(OCCCn2c(=O)sc3ccccc32)cc1	CHO-K1 Ca antag 24
CC(C)Oc1ccc(CN2CCC2(C)C(=O)Nc2ccc3c(c2)OCO3)cc1 (stereo not drawn)	none
CC(C)[C@H](NC(=O)OCc1ccccc1)C(=O)OCC(=O)N1CCCCC1	none
COc1ccc(NC(=O)C(Sc2ccccc2)c2ccccc2)c(OC)c1 (stereo not drawn)	M1 PAM parental 43
COC(=O)c1nn(C)c(=O)[nH]c1=O	none
COc1ccccc1C(=O)Nc1ccc(OCC(=O)N2CCCCC2C)cc1 (stereo not drawn)	none
CCC(c1nnnn1-c1ccc2c(c1)OCCO2)N1CCN(Cc2c(F)cccc2Cl)CC1 (stereo not drawn)	none (no result: M1 ag, CHRM1 PAM, M1 antag)
COc1ccc(Sc2ccc(NC(=O)c3ccccc3Cl)cc2C#N)cc1	none
CCOC(=O)N1CCN(C(=S)Nc2ccccc2C(C)C)CC1	none
NC(=O)NCC(c1ccccc1)C1CCCCC1 (stereo not drawn)	none
O=C1CCCN1c1ccc(S(=O)(=O)N2CCCCC2)cc1	none
CCc1cccc(C)c1NC(=O)c1ccc2c(c1)CCN2S(C)(=O)=O	none
O=C1c2ccccc2C(=O)N1CCCc1nc2ccccc2c(=O)n1CCCn1ccnc1	CHO-K1 Ca antag 30
Nc1ccc2c3c(cccc13)C(=O)N(c1ccccc1)C2=O	M1 ag 121.4, M1 antag 52.0, CHO-K1 Ca ag 50.2, CHO-K1 Ca antag 25.7
Cc1ccc(C)c(N2CCN(C(=O)CCCOc3cc(=O)n(C)c4ccccc34)CC2)c1	M1 antag 37
CCN(CC)c1ccc(-c2nc3cnccc3n2C)cc1	M1 antag 39
O=C(CN1C(=O)c2ccccc2S1(=O)=O)NCc1ccc(F)cc1	CHO-K1 Ca antag 63
Cc1cc(=O)c(C(=O)O)nn1-c1ccc(Cl)cc1	none
CCC(CC)C(=O)OCC(=O)C1(O)CCC2C3CCC4=CC(=O)CCC4(C)C3C(O)CC21C (stereo not drawn)	M1 antag 68.5
CC(Oc1ccccc1)C(=O)N1CCc2ccccc2C1 (stereo not drawn)	none
Cc1ccccc1NS(=O)(=O)c1ccc2c3c(cccc13)C(=O)N2C	none
CC(CN1CCCCC1)OC(=O)c1cccc(F)c1 (stereo not drawn)	none
CCn1c(SCC(=O)NCCc2ccccc2)nnc1-c1cccs1	none
Nn1c(SCC(=O)NC2CCCCCC2)nnc1-c1ccco1	none
N#CC1(NC(=O)COc2ccc3ccc(=O)oc3c2)CCCCC1	none
